Hit rate of the full screen: of about 48,000 compounds, about 13,000 (27%) showed an effect of 50% or more. The list shows a part of the results.
Tested on: Wolbachia pipientis
Assay: Anti-Wolbachia Cell-Based Screen
Assay type: functional
Parameters: scale not given: in the data most compounds retested in dose-response had high values
Conditions: 5 µM

SMILES | Percent Effect
COc1cc2c(cc1OC)CN(Cc1ncccc1C(=O)O)CC2 | -6.886%
Cc1ccccc1[C@@H]1CN(CCCS(=O)(=O)N(C)C)C[C@H]1C(=O)O | -19.2%
CC(NCc1cnc(C2CCC2)s1)c1ccc(-n2cccn2)cc1 (configuration not stated) | -14.42%
Cc1noc([C@@H]2CC[C@@H]3[C@@H](CCN3S(=O)(=O)c3cccnc3)O2)n1.O=C(O)C(F)(F)F | 4.369%
COC1CN(C(=O)Nc2ccccc2)CCC(=O)N(C)c2ccccc21 (configuration not stated) | 93.19%
CCSc1ncc(CN(Cc2cnn(C)c2)CC(C)C)cn1 | -10.44%
O=C(NCCOCCO)c1cnc(-c2ccccc2)nc1O | -4.282%
Cc1cc(C)n(C2CN(CCC(=O)NCCc3ccccc3)C2)n1 | 114.1%
COCC1CN(C(=O)CC2=CCCCC2)Cc2nnn(CC3CC3)c21 (configuration not stated) | 25.21%
Cc1nn(Cc2ccccc2)c(C)c1CNC1CCc2ncnn2C1 (configuration not stated) | 117.1%
O=S(=O)(C1CC1)N1CCCC2(COCCN(c3nncs3)C2)C1 (configuration not stated) | 1.243%
CCc1[nH]c2c(CNc3cncc(C(=O)OC)n3)cc(C)cc2c1C | 11.12%
CN(C1CCCC1)C(C)(C)C(=O)NCCNC(N)=O | -0.4481%
CN(C)Cc1nc(C(C)(C)NC(=O)c2cccc3ccccc23)no1 | -8.122%
Cc1nc(COCc2cnc3n2CCN(C2CCC2)C3C)cs1.O=C(O)C(F)(F)F (configuration not stated) | 1.124%
COCCSc1ccc(C(C)NC(=O)Nc2cn[nH]c2)cc1 (configuration not stated) | -2.849%
CC(C)N(C)CC(=O)NCC(O)c1cc2ccccc2s1 (configuration not stated) | -11.06%
CNC(=O)c1ccc(C2CN(C(=O)COC)CCO2)nc1 (configuration not stated) | -5.036%
COc1ccc(F)c(CN2CCCC3(CCN(C4CCOCC4)C3)C2)c1 (configuration not stated) | -3.304%
O=C(NC[C@H]1C[C@@H]2CN(C(=O)c3ccco3)C[C@@H]2O1)c1ccsc1 | 124.8%
COCCNC(=O)[C@H]1C[C@@H]2CCN(c3ncccn3)C[C@@H]2O1 | 107.5%
Cc1nc(NCc2nccn2C)cc(C2COCCN2)n1 (configuration not stated) | 145.4%
CCC(=O)NC(c1ccc(C)cc1)c1cccc(S(C)(=O)=O)c1 (configuration not stated) | 96.25%
CN(C)C(=O)[C@H]1C[C@H]2OCC[C@H]2N(Cc2ccc3c(c2)OCO3)C1.O=C(O)C(F)(F)F | 0.2139%
COC(=O)N1CCCC(C(=O)NCc2cc3cccc(OC)c3o2)C1 (configuration not stated) | -3.243%
O=C(O)C(F)(F)F.O=C(O)C(F)(F)F.c1ccc(COC[C@H]2CC[C@H]3[C@H](CCN3c3ncccn3)O2)nc1 | -2.736%

SMILES | Percent Effect
c1nc(N2CCCC2)ncc1CN1CCCC(CN2CCCCC2)C1 (configuration not stated) | 95.39%
CCn1c(C)nnc1CN(C)C1CCN(Cc2sc(C)nc2C)C1 (configuration not stated) | 1.106%
CN(Cc1cccnc1)C1CC2(CCN(c3ncccn3)CC2)C1.O=C(O)C(F)(F)F.O=C(O)C(F)(F)F | 96.99%
CC(C)c1cc(C(F)(F)F)n2nc(CCC(=O)O)nc2n1 | -4.305%
Cc1cnn(CCNC(C)c2nnc(-c3ccccc3)o2)c1 (configuration not stated) | -3.26%
Cc1cnc(NCc2ccc(S(=O)(=O)N(C)C(C)C)cc2)nc1C | -3.312%
CC(=O)c1cc(CC(=O)NCc2ccc(CN(C)C)cc2)cs1 | -9.398%
CN(CCN1CCOCC1)S(=O)(=O)CC1CCCC1 | -5.333%
O=C(C1CC(=O)N(C2CC2)C1)N1CCC(Oc2ccccc2Cl)CC1 (configuration not stated) | 2.803%
Cc1ccc(CNC(=O)N(C)Cc2ccc([S+](C)[O-])cc2)s1 (configuration not stated) | -1.725%
CNS(=O)(=O)c1ccsc1C(=O)OC | 1.281%
O=C(NC1CCCN(c2ccc(OC(F)F)cc2)C1)c1c[nH]nn1 (configuration not stated) | -1.773%
O=C(C1CCCO1)N1CCC(n2cc(-c3ccsc3)nn2)CC1 (configuration not stated) | 2.629%
CC(C)CN1C(=O)C2(CCN(Cc3ccoc3)C2)c2ccccc21.O=C(O)C(F)(F)F (configuration not stated) | 60.6%
O=C(O)C1(Cc2cc(-c3cccc(F)c3)no2)CCOCC1 | -9.48%
CC(=O)NCc1noc2c1CN(Cc1cnn(C)c1)CC2 | 0.2145%
CNC(=O)c1cccc(CCNC(=O)N2CCc3ccccc3C2)c1 | 1.406%
CCN1CC(CN(C)Cc2nc(-c3cccc(C)c3)oc2C)CC1=O (configuration not stated) | 105.1%
CC(C)C(=O)N1CCC(c2c(C(N)=O)sc3ccccc23)C1 (configuration not stated) | 99.6%
CCN(C(=O)NCCc1cccc(F)c1F)C(C)CS(C)(=O)=O (configuration not stated) | 8.569%
CN1CCN(C[C@@H]2CN(C(=O)CCc3cn[nH]c3)C[C@@H]2CO)CC1 | -11.62%
O=C(O)C(F)(F)F.O=C(O)C(F)(F)F.O=C1COC2(CCN(Cc3cccs3)CC2)CN1c1cccnc1 | 97.28%
CC(C)c1nnc2n1CCN(C(=O)CN1Cc3ccccc3C1=O)C2 | -9.252%
CN(C)CC(=O)N1Cc2cc(N(C)C)ccc2C1c1cnco1 (configuration not stated) | -12.83%
COc1cccc(CNc2cnn(CC(F)F)c2)c1 | 110.9%
CC(C)(C)c1cc(NC(=O)CN(Cc2cccs2)Cc2cccs2)on1 | 32.93%

SMILES | Percent Effect
CNC(=O)CN1CCCC1c1ccccc1Br (configuration not stated) | 2.059%
O=C(O)C(F)(F)F.O=C([C@H]1CN(CCc2ccccc2)C[C@H]2OCC[C@@H]12)N1CCCO1 | -7.584%
CC(=O)NCCOc1cccc(Br)c1 | 0.6269%
CN(Cc1cccs1)C(=O)CN1CCCC(Cn2cncn2)C1 (configuration not stated) | 104.7%
CC1=Nc2c(c(=O)[nH]n2C(C)C)C(c2ccc(F)c(F)c2)S1 (configuration not stated) | 0.5897%
CCOC(=O)Cc1csc(NC(=O)c2ccc(=O)[nH]n2)n1 | 95.75%
Cc1nc(CN2CCC(C(=O)O)(n3ccc(C(C)C)n3)CC2)co1 | 99.57%
Cc1nn(C)cc1-c1cc(C(F)F)n2nc(CCC(=O)O)nc2n1 | 110.6%
CN(C)C1COC2(CCN(Cc3nccs3)CC2)C1.O=C(O)C(F)(F)F.O=C(O)C(F)(F)F (configuration not stated) | 52.92%
CC(C)(C)c1c[nH]c([C@@H]2COCCN2C2CCNCC2)n1 | -5.137%
O=C(O)C1(Cc2ccc(F)cc2F)CCCN(Cc2ccccn2)C1 (configuration not stated) | -12.03%
CN(C)CCN1C(=O)CCC12CCN(C(=O)CC1CC1)CC2 | 92.35%
Cc1ccc(C(=O)N2CCC3(CC2)CC(c2ccccc2)C(=O)N3)o1 (configuration not stated) | -4.481%
Cc1cc(C(F)(F)F)nc(CNC(=O)CCCN2CCCCC2)n1 | -0.7363%
Cc1csc(CCCNC(=O)[C@H]2CNC[C@@H](C(=O)N3CCCC3)C2)n1 | 5.026%
CC[C@H](C)Nc1ncc(-c2cccc(NC(=O)CNC)c2)cn1 | 114.1%
O=C(O)C(F)(F)F.O=C(c1ccoc1)N1CCOC2(COCCN(c3ncccn3)C2)C1 (configuration not stated) | 21.15%
CC(NC(=O)N1CCC2(C1)OCCO2)c1ccc(F)cc1Cl (configuration not stated) | -14.1%
O=C1CO[C@@H]2CN(S(=O)(=O)c3ccccc3)C[C@H]2N1CC1CC1 | -2.601%
Cc1nc(C(F)(F)F)nc(N2CCC3(CC2)CC(C(=O)O)N(C)C3)c1C (configuration not stated) | -7.708%
Cc1cc(Nc2ccc3c(c2)CC(=O)N3)nc(C(C)C)n1 | 5.406%
COCCN1CCC(CN(CC2CCCO2)C(=O)CCNC(C)=O)CC1 (configuration not stated) | -5.608%
CC(=O)N1CCO[C@@H]2CN(C(=O)c3ccc4ccccc4c3)CC[C@@H]2C1 | 3.224%
CS(=O)(=O)N1CCC(Oc2cnccn2)CC1 | -17.13%
O=C(CN1CCc2ccccc21)NCc1ccc(Cl)cc1 | -3.042%
Nc1nc(NCCO)cc(N2CCc3c([nH]c4ccccc34)C2)n1 | 98.87%

SMILES | Percent Effect
O=C1CC2(CCN(CCCO)CC2)CN1Cc1ccc(F)c(F)c1 | 111.9%
Cc1nc2c(c(NCc3ccccc3)n1)CCN(C(=O)NC(C)C)CC2 | 7.807%
CN(Cc1noc2c1CCCC2)C(=O)CN1C(=O)COc2ccccc21 | -4.066%
Cc1cnn(CC2CCN(c3cc(C(C)C)nc4ccnn34)CC2)c1 | -2.497%
Cc1cc(OCC(=O)NC(C)c2ccc(N3CCOCC3)cc2)no1 (configuration not stated) | -0.3596%
Cc1ccc(Cl)c2ccc(NC(CO)CO)nc12 | -18.64%
COc1cc(CN(C)C(=O)NCCC2CCCO2)ccc1SC (configuration not stated) | -4.598%
O=C(NCc1ccco1)[C@@H]1CC[C@@H]2[C@@H](CCN2Cc2ccc(F)cc2)O1.O=C(O)C(F)(F)F | -0.4343%
CC(C)NC(=O)N1CC(=O)c2sc(Nc3ccc(C#N)cc3)nc2C1 | 104.4%
Cl.Cl.O=C(NCc1cncc2c1CCN(CC1CCOC1)C2)c1ccno1 (configuration not stated) | 2.196%
COc1c(CNCc2cccc(CS(C)(=O)=O)c2)c(C)nn1C | -2.544%
COc1cccc(CNC(C)c2ccc(-n3ccnc3)cc2)c1OC.Cl (configuration not stated) | 1.707%
CCc1cnc(CN2CCCC(c3cc(C)[nH]n3)C2)o1 (configuration not stated) | -1.395%
COc1ccc(-c2nc(C3CCNCC3)cc3c2ncn3C)cc1.Cl.Cl | -43.66%
COCCN(Cc1nc2c(cnn2C)c(=O)[nH]1)C(C)c1ccccc1 (configuration not stated) | 98.63%
COc1ccc(C(C)Nc2ncc(C(N)=O)cc2Cl)cc1OC (configuration not stated) | 2.755%
COc1cc2nc3n(c(=O)c2cc1OC)CCN(C(=O)C1CCC1)CC3 | 115.6%
CN(Cc1ncc(C(C)(C)C)o1)C1CCCN(c2cccnn2)C1 (configuration not stated) | -2.807%
O=C(NC1CC1)C1CN(c2nc3ccccc3s2)CCN1 (configuration not stated) | -6.534%
CC(C)C(=O)N1CCC(n2nc(-c3ccco3)ccc2=O)CC1 | 101.9%
Cn1ccnc1CNC1CCCN(Cc2noc(C3CC3)n2)C1 (configuration not stated) | -20.64%
CN(CCC1CCCCO1)c1nncc(-c2ccccc2)n1 (configuration not stated) | 3.225%
Cc1c(F)cc(C(=O)NCC(F)(F)F)cc1NCC(=O)N(C)C | 4.918%
Cn1ccnc1CN(CCO)Cc1ccc(C(F)(F)F)cc1 | -12.47%
